Pf growth 96h – Primary qHTS for delayed death inhibitors of the malarial parasite plastid, 96 hour incubation; P. falciparum luciferase reporter growth, 96 h; Potency, µM (series often up to 28.7 µM), without a hit: top-dose activity change, negative = inhibition, hits mostly inhibitors; 320,000 tested, 6.9% active; AID 504834, 2011; also: % is scaled to controls: 0 for no effect and ±100 for the full control effect
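Two parasite generations (96 h, 37 C, 5% CO2) of compound exposure in infected erythrocytes (0.05% parasitemia, 2% hematocrit). Luciferase-reporter P. falciparum; decreased luminescence indicates inhibited growth, aimed at apicoplast-acting delayed death.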
AMA1 RON2 block – qHTS for Inhibitors of AMA1-RON; Towards Development of Antimalarial Drug Lead: Primary Screen; Plasmodium falciparum AMA1 (3D7) - RON2 peptide interaction; AlphaScreen AMA1-biotinylated RON2 peptide binding; Potency, µM (titrated, usually from 58.2 µM), inactives show at the top dose activity change, negative = inhibition, hits mostly inhibitors; 360,000 tested, 0.2% active;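 also: 0% = vehicle wells and -100% = peptide control; nearly all actives have a fitted effect of over 45% in size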
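AMA1 (3D7) with his tag at 25 nM final met compounds first, then biotinylated RON2 peptide at 25 nM; detection used donor plus acceptor beads, 10 µg/mL apiece, read by AlphaScreen after 30 min at room temperature.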
Pf growth 48h – Primary qHTS for delayed death inhibitors of the malarial parasite plastid, 48 hour incubation | P. falciparum luciferase growth in erythrocytes, 48 h | Potency, µM (titrated, usually from 28.7 µM), without a hit: at the highest dose activity change, negative = inhibition, hits mostly inhibitors | 310,000 tested, 5.9% active | AID 504832, 2011; also: % is scaled to controls: 0 for no effect and ±100 for the full control effect
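Luciferase-expressing parasites in RBCs, 2% Hct / 0.1% parasitemia final; RPMI 1640 + 0.5% Albumax; 37 C, 5% CO2, one generation; luminescence read-out, lower signal = inhibition.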
SARS PLpro yeast – qHTS of Yeast-based Assay for SARS-CoV PLP; S. cerevisiae expressing SARS-CoV PLpro, growth rescue; Potency, µM (doses to about 32.9 µM), inactives show at the highest dose activity, positive = growth rescue, actives largely listed as activators; 330,000 tested, 0.19% active; calls by dose curve; also: 0% is about no effect; nearly all actives have a fitted effect of over 55% in size
* = called active by the depositor; ? = inconclusive; nt = no result shown. Most compounds without a hit are left out; they make up all but 9.4% or so of the library. Unless noted, calls follow the shape of the dose curve; as a rule, active = well fitted curve in the direction sought with a large enough effect; inconclusive = small, poorly fitted or top-dose-only effect, or another doubt; inactive = no such curve, though single readings can be large; an effect the other way counts as inactive or inconclusive. Potency is read from the fitted curve at half-maximal effect.

SMILES	Pf growth 96h	AMA1 RON2 block	Pf growth 48h	SARS PLpro yeast
C=CCn1c(-c2oc3nc(-c4ccccc4)cc(-c4ccccc4)c3c2N)n[nH]c1=S	?	60.0%	?	-14.6%
CCOc1ccc(NC(=O)CC(C)O)cc1 (centres undefined)	3.9%	nt	-1.5%	nt
CC1CCCC(NC(=O)COC(=O)c2cc(S(=O)(=O)N3CCCCC3)ccc2N2CCOCC2)C1C (centres undefined)	5.22µM*	5.2%	nt	-0.1%
CCOC(=O)c1c(-c2ccc(F)cc2)cn2ccccc12	?	-7.1%	?	?
O=C(Nc1ccc(N2CCN(C(=O)c3ccco3)CC2)cc1)c1ccc2c(c1)OCO2	?	-4.6%	13.1µM*	11.8%
CCOC(=O)C1=C(c2ccccc2)c2ccccc2OC1C(=O)OCC (centres undefined)	nt	2.4%	nt	-10.1%
COc1ccc2nc(C)cc(Nc3ccc(N4CCOCC4)cc3)c2c1	2.6%	-14.6%	2.94µM*	-0.5%
O=C(NCC(c1cccs1)N1CCOCC1)C1CCN(S(=O)(=O)c2cccc(C(F)(F)F)c2)CC1 (centres undefined)	10.4µM*	-15.2%	?	-0.3%
Cc1ccccc1N(C(=O)CCCC(=O)Nc1ccccn1)C(C(=O)NC1CCCC1)c1ccc(O)cc1 (centres undefined)	?	-16.8%	?	1.7%
Cc1cc(Cl)ccc1OC(C)C(=O)Nc1ccccc1N1CCOCC1 (centres undefined)	nt	-1.5%	7.38µM*	-12.7%
O=S(=O)(Nc1cc(C(F)(F)F)ccc1N1CCOCC1)c1ccc2ccccc2c1	13.1µM*	-24.3%	?	-6.0%
COC(=O)c1nn(-c2ccc(OC)cc2)c(=O)cc1Oc1cccc(Cl)c1	41.5%	-2.0%	7.5%	-7.8%
N/C(=N\OC(=O)c1ccccc1F)c1cccc([N+](=O)[O-])c1	11.7µM*	1.0%	146.2%	4.6%
COc1cc2c(cc1OC)C(c1ccccc1)N(C(=O)CCl)CC2 (centres undefined)	?	-11.8%	?	-1.8%
O=C1c2ccccc2S(=O)(=O)c2cc(C(=O)N3CCN(c4ccc(Cl)cn4)CC3)ccc21	nt	16.8%	nt	nt
CCCN(CCC)CCCNc1ccc(C(=O)Nc2cccc(OC)c2)cc1[N+](=O)[O-]	12.5%	-3.7%	1.47µM*	0.6%
CCN1C(=O)/C(=C/c2cccs2)SC1=Nc1ccc(OC)cc1	4.65µM*	-1.7%	-21.7%	3.6%
Cc1cc(C(=O)NC2CCCC(C)C2C)c2ccccc2n1 (centres undefined)	2.6%	6.0%	?	-2.0%
Cn1cnc([N+](=O)[O-])c1S(=O)(=O)c1ccc(Cl)cc1	-1.6%	11.8%	1.8%	-42.8%
CCN(CC)C(=O)CSc1nc2cc3c(cc2c(=O)n1CCCC(=O)NCc1ccc(OC)cc1)OCO3	-13.1%	5.9%	-28.4%	2.0%
Fc1ccc(NC(=S)NCc2ccccc2)cc1	14.7µM*	6.6%	13.5%	8.6%
N#CCSc1nnc(C2CCCCC2)n1Cc1ccccc1	3.29µM*	3.3%	-15.1%	5.5%
N#Cc1cc2c(=O)n3ccccc3nc2n(Cc2ccco2)c1=NC(=O)c1ccco1	11.7µM*	?	?	5.3%
CC(C)(C)OC(=O)NCCCCCc1cn(CC(=O)NCCCCCCCCCCC(=O)N2CCN(C(=O)OC(C)(C)C)CC2)nn1	?	30.9%	?	-1.6%
CCOc1ccc(N=c2cc(-c3ccc(OC)cc3)oc3ccccc23)cc1	?	14.1µM*	?	-59.0%
SMILES	Pf growth 96h	AMA1 RON2 block	Pf growth 48h	SARS PLpro yeast
CC(C)(C)c1ccc(OCC(=O)NC2CCS(=O)(=O)C2)cc1 (centres undefined)	nt	1.1%	?	1.8%
COc1ccc(C2=C(Nc3ccccc3)c3ccccc3C2=O)cc1	-92.7%	-12.0%	1.04µM*	-9.2%
Cc1nnc(NC(=O)C2CC(=O)N(c3ccc4c(c3)OCCO4)C2)s1 (centres undefined)	15.1%	-12.7%	-9.4%	-0.6%
Cc1ccc(NC2=Nc3ccccc3N3C2=Nc2c(c(C)nn2-c2ccccc2)C3c2ccc(O)c(O)c2)cc1 (centres undefined)	?	-12.6%	?	-3.6%
CC12CCC(C(=O)N(CC(O)CN3CCN(Cc4ccccc4)CC3)C1=O)C2(C)C (centres undefined)	-2.1%	-20.2%	6.7%	0.7%
O=C(CSc1ccccn1)Nc1cccc([N+](=O)[O-])c1	1.5%	?	-3.0%	-10.1%
CCOc1cc(S(=O)(=O)N2CCCCC2)ccc1F	nt	0.3%	3.7%	4.0%

Source: PubChem BioAssay (National Center for Advancing Translational Sciences (NCATS))
